Shown are actives, neighbours in structure and some others; about 2.1% of the full set was active somewhere.
HIF-2a block: blocks HIF-2a reporter activity. 786-0 RCC cells HIF-2a reporter, luciferase luminescence, overnight. inhibition, % at 18.8 µM. hit rate 0.72% among 360,000;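 active means inhibition of the luminescence signal of 40% or more relative to plate controls, in a single-dose primary screen at 18.75 µM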
PAX8 reporter: lowers PAX8-driven luciferase in RMG-I cells | RMG-I TPO-luciferase reporter, SteadyGlo, 24 h | inhibition, % at 12.6 µM | hit rate 1.2% among 360,000;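 active means mean replicate inhibition at least 60% with every replicate also reaching 60%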;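 further: luciferase light reporting Pax8 driven TPO promoter activity; plate controls were median of neutral control wells for no effect and mitoxantrone controls for full effect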
EWS-Fli inh: EWS/Fli transcriptional activity inhibition; A673 NR0B1-luciferase reporter, viability-normalised; inhibition, % at 12.6 µM; hit rate 0.67% among 350,000;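 active means mean inhibition of at least 50% after viability correction, with every replicate also passing that limit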;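 further: firefly luciferase signal divided by Alamar Blue viability fluorescence both relative to DMSO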
CF NFkB inh: blocks PAF-induced NF-kB reporter in cystic fibrosis cells | KKLEB NF-kB-GFP reporter, GFP fluorescence overnight | inhibition, % at 5 µM | hit rate 0.86% among 360,000 | AID 588850;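 active means at least 50% inhibition at 5 µM, scaled per plate between neutral and stimulator controls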;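 further: PAF is a Pseudomonas aeruginosa culture filtrate used as stimulus; plate controls were PAF-stimulated DMSO wells for no effect and unstimulated DMSO wells for full effect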
KKLEB tox: reduces viability of KKLEB cystic fibrosis airway cells; KKLEB CF airway cells viability, ATPlite luminescence, overnight; active compounds read low; cells stimulated with P. aeruginosa culture filtrate; activity change (cytotoxicity), % at 5 µM; hit rate 0.36% among 360,000; AID 602141;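 active means corrected activity change at or below -50% at 5 µM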
* marks the source's active call; other numbers are inactive results; ? = inconclusive; . = no result given.

SMILES | HIF-2a block | PAX8 reporter | EWS-Fli inh | CF NFkB inh | KKLEB tox
N#C/C(=C(/O)COc1ccc(Cl)cc1)c1nc2ccccc2s1 | -64 | 13 | 0 | 50* | -34
N#C[C@H]1[C@@H](c2ccc(C#CCC3CCCC3)cc2)[C@@H](CO)N1C(=O)c1ccccn1 | . | 74* | 23 | . | .
CCN1CCN(c2sc(S(C)(=O)=O)nc2S(=O)(=O)c2ccc(C)cc2)CC1 | 11 | 71* | 12 | 27 | -15
CCCC(O)C#Cc1cnc2c(c1)C(=O)N([C@H](C)CO)C[C@H](C)[C@H](CN(C)S(=O)(=O)c1cccc(F)c1)O2 (stereo partly specified) | . | . | 0 | . | .
COc1ccc(-c2ccc3c(c2)S(=O)(=O)c2cccc(C(=O)NCCOc4ccccc4Cl)c2C3=O)cc1OC | -15 | -9 | 58* | 0 | -22
Cc1csc(NC(=O)C(C)Oc2ccc(Br)cc2)n1 (stereo unspecified) | -16 | 106* | -7 | 1 | 1
NC(N)=N/N=C/c1ccccc1 | -8 | . | . | 11 | -3
O=C(CCN1C(=O)/C(=C/c2ccccc2Cl)SC1=S)Nc1ccccc1C(=O)O | 5 | 100* | 6 | 12 | 2
COc1ccc(NC(=O)C2(C)Cc3c(-c4ccc5c(c4)OCO5)ccnc3O2)cn1 (stereo unspecified) | -6 | 22 | 64* | 2 | -3
O=C(C1CCC(CNS(=O)(=O)c2cccs2)CC1)N1CCN(c2ccc(Cl)cc2)CC1 (stereo unspecified) | 21 | 68* | . | 1 | 0
COc1ccc(NC(=O)Nc2ccc3c(c2)C(=O)N([C@@H](C)CO)C[C@H](C)[C@H](CN(C)Cc2ccc(C(=O)O)cc2)OCCCC[C@@H](C)O3)cc1 | . | 5 | 1 | . | .
COc1ccc2c3c(n(C)c2c1)[C@H](CO)NCC31CN(Cc2ccc(-c3ccccn3)cc2)C1 | . | 2 | 15 | . | .
C[C@@H]1CN([C@@H](C)CO)C(=O)c2cc(C#CCN(C)C)cnc2O[C@@H]1CN(C)C(=O)Nc1cccc(F)c1 | . | . | -4 | . | .
CCOc1cccc(C(=O)Nc2cccc(-c3nnc(-c4ccccc4)o3)c2)c1 | -74 | . | -24 | -1 | -3
C[C@H](CO)N1C[C@H](C)[C@H](CN(C)Cc2ccc(C(F)(F)F)cc2)Oc2c(NS(=O)(=O)c3cccs3)cccc2C1=O | . | 4 | 6 | . | .
C[C@H](CO)N1C[C@H](C)[C@@H](CN(C)CC2CCOCC2)Oc2ncc(C#Cc3ccncc3)cc2C1=O | . | . | -2 | . | .
O=C(/C(N=Nc1cccc([N+](=O)[O-])c1)=C(/O)c1ccc(Br)cc1)C(F)(F)F | -161 | . | . | 51* | -58*
Cc1ccc(S(=O)(=O)Nc2ccc3c(c2)C(=O)N([C@@H](C)CO)C[C@H](C)[C@@H](CN(C)S(=O)(=O)c2ccc(C)cc2)OCCCC[C@H](C)O3)cc1 | . | 61* | 16 | . | .
Cc1cccc(CNc2ncnc3ccc(-c4cccnc4)cc23)c1 | 32 | -3 | 12 | 26 | -27
COc1ccccc1NC(=O)N(C)C[C@@H]1OCc2ccccc2-c2c(n(C)c3ccccc23)C(=O)N([C@@H](C)CO)C[C@H]1C | . | . | 0 | . | .
Cn1cccc1-c1cc(C(=O)N/N=C/c2cc(Br)ccc2O)[nH]n1 | 3 | 74* | 4 | 4 | 7
Cc1ccnc(NC(=O)CCC(=O)c2cccs2)c1 | 51* | ? | 78* | 0 | -26
COCC(=O)Nc1ccc2c(c1)C(=O)N(C)C[C@@H](OC)[C@@H](C)CN(C(=O)Cc1ccccn1)[C@H](C)CO2 | . | -19 | 2 | . | .
CC(=O)Nc1ccccc1C | 13 | . | -4 | 16 | -4
O=C(Nc1ccc(F)cc1)N[C@H]1CC[C@H](CCNC(=O)c2ccccc2F)O[C@@H]1CO | . | . | -7 | . | .
SMILES | HIF-2a block | PAX8 reporter | EWS-Fli inh | CF NFkB inh | KKLEB tox
CN(CC(=O)Nc1ccc(Cl)c(C(F)(F)F)c1)C(=O)c1ccc(S(=O)(=O)N2CCOCC2)cc1 | 12 | 25 | 55* | 3 | -7
CC(=O)OCC(=O)C1(O)CCC2C3CC(C)C4=CC(=O)C=CC4(C)C3(F)C(O)CC21C (stereo unspecified) | 18 | 1 | 3 | 80* | 19
C[C@@H]1CCCCO[C@@H](CN(C)Cc2ccc(C(F)(F)F)cc2)[C@H](C)CN([C@@H](C)CO)C(=O)c2cc(NC(=O)NC3CCCCC3)ccc2O1 | . | 78* | 0 | . | .
Cc1nn(-c2ccccn2)c2c1C(=O)C(Br)CC2 (stereo unspecified) | 9 | . | . | -18 | 4
O=C(C[C@H]1C[C@H]2c3cc(NC(=O)C4CCC4)ccc3O[C@H]2[C@@H](CO)O1)NCCN1CCCCC1 | . | -3 | 1 | . | .
CCN(CC)CCCNc1nc2ccccc2c2[nH]c3ccc(OC)cc3c12 | 35 | 99* | ? | 13 | -17
CCCCc1ccc(NC(=S)NCC2CCCO2)cc1 (stereo unspecified) | -99 | -13 | -12 | -11 | 1

Screens from PubChem.
